Conditions in all cases: outcome: dose series up to 57.1 µM unless noted
A short description of assay [1]: Primary qHTS for inhibitors of SARS-S pseudo-typed particle cell entry (AID 1479145; further: nearly all actives have a fitted effect of over 45% in size; further: potency means the concentration at half of the fitted maximal effect). (Quantitative high-throughput screening tests each substance at several concentrations.)
The nature of assay [2]: Primary qHTS for Huh7 cytotoxicity: counterscreen for inhibitors of MERS-S pseudotyped particle cell entry (AID 1479147).
A short description of assay [3]: Primary qHTS for inhibitors of MERS-S pseudo-typed particle cell entry (AID 1479149). Further: nearly all actives have a fitted effect of over 60% in size.
The nature of assay [4]: Primary qHTS for Vero E6 cytotoxicity: counterscreen for inhibitors of SARS-S pseudo-typed particle cell entry (AID 1479150).
Assay [5] in a line: Cytotoxicity counterscreen for inhibitors of SARS-CoV-2 cell entry (AID 1645845). Further: nearly all actives have a fitted effect of over 50% in size. Summed up: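 Counterscreen run in the same HEK293-ACE2 line as the pseudotyped-particle entry assay, without particles. Viability after 48 h at 37 C was read as ATP luminescence, scaled between cell-containing and cell-free wells.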
A general note: The purpose of a counterscreen is to sort out artefacts and off-target activity.

Records with an inconclusive call do not appear. Activity calls are given as the source filed them. The call rests on the fitted dose curve. Numbered stars: 1 amine (or outer) side, 2 acyl side, 3 side chain; on linkers, the order of the positions; unused ones are H or OH. Square brackets hold non-standard residues; d marks the D form. Side chains are listed from the residue outwards. Peptide text beside a SMILES is read from it. * marks the point of attachment. ξ: configuration not given here. d(hArg(Et2)) = CCN=C(NCC)NCCCC[C@@H](N)C(=O)O; hArg(Et2) = CCN=C(NCC)NCCCC[C@H](N)C(=O)O; Phe(4-Cl) = N[C@@H](Cc1ccc(Cl)cc1)C(=O)O; Ethylenediamine = C(CN[*:2])N[*:1]; ξ2Nal = NC(Cc1ccc2ccccc2c1)C(=O)O; Hyp = O=C(O)[C@@H]1C[C@@H](O)CN1; 3Pal = N[C@@H](Cc1cccnc1)C(=O)O; Phg = N[C@H](C(=O)O)c1ccccc1; CO = O=C([*:1])[*:2]; ξP = O=C(O)C1CCCN1; Bn = c1ccc(C*)cc1

`CNC(C)[C@@H](O)c1ccc(O)cc1` (stereo partly drawn): the Potency result in assay [1], in assay [2], in assay [3] and in assay [4] was “inactive” in each case.
For `NCCNc1ccc(NCCN)c2c1C(=O)c1ccncc1C2=O`, the Potency in assay [1] was 11.2 µM (active). In addition, the Potency result in assay [2], in assay [3] and in assay [4] was “inactive” throughout.
With `[2H]C([2H])([2H])C(CCC[C@@H](C)[C@H]1CC[C@H]2/C(=C/C=C3\C[C@@H](O)C[C@H](O)C3=C)CCC[C@]12C)C([2H])([2H])[2H]`, the Potency entry in assay [1], in assay [2], in assay [3], in assay [4] and in assay [5] was “inactive” in each case.
In the case of `NC(=O)[C@@H]1CC[C@@H]2CN1C(=O)N2OS(=O)(=O)O`, the Potency result in assay [1], in assay [2], in assay [3], in assay [4] and in assay [5] was “inactive” each time.
As to `CC1(C)[C@H](C=C(Cl)Cl)[C@@H]1C(=O)OCc1c(F)c(F)cc(F)c1F`, the Potency result in assay [1], in assay [2], in assay [3], in assay [4] and in assay [5] was “inactive” throughout.
`NCCCC[C@@H]1NC(=O)[C@@H](Cc2c[nH]c3ccccc23)NC(=O)[C@H](c2ccccc2)NC(=O)[C@@H]2C[C@@H](OC(=O)NCCN)CN2C(=O)[C@H](Cc2ccccc2)NC(=O)[C@H](Cc2ccc(OCc3ccccc3)cc2)NC1=O` (cyclo([Hyp]([CO-Ethylenediamine])[Phg][dW]KY(Bn)F)): the Potency result in assay [1], in assay [2], in assay [3], in assay [4] and in assay [5] was “inactive” throughout.
Regarding `CC(C)(C)NC(=O)[C@H]1CC[C@H]2[C@@H]3CC=C4C=C(C(=O)O)CC[C@]4(C)[C@H]3CC[C@]12C`, the Potency entry in assay [1], in assay [2], in assay [3] and in assay [4] was “inactive” in each case.
Turning to `C[C@]12C[C@@H]3S[C@H]3C[C@@H]1CC[C@H]1[C@H]3CC[C@@H](O)[C@@]3(C)CC[C@@H]12`, the Potency entry in assay [1], in assay [2], in assay [3], in assay [4] and in assay [5] was “inactive” throughout.
With `C[N+](C)(C)C1CCC(CC2CCC([N+](C)(C)C)CC2)CC1` (stereo not drawn), the Potency result in assay [1], in assay [2], in assay [3] and in assay [4] was “inactive” in each case.
Turning to `CC(Cc1ccc2c(c1)OCO2)NCC(O)c1ccc(O)c(O)c1` (stereo not drawn), the Potency result in assay [1], in assay [2], in assay [3], in assay [4] and in assay [5] was “inactive” each time.
For the compound `CCCCN=C(N)NC(=N)N`, the outcome in assay [1], in assay [2], in assay [3], in assay [4] and in assay [5] was “inactive [setting not given]” throughout.
Take `O=[N+]([O-])c1ccc(/C=C/c2cccc(CO)n2)o1`: the Potency result in assay [1], in assay [2], in assay [3] and in assay [4] was “inactive” throughout.
`CC[C@H]1OC(=O)C[C@@H](OC(C)=O)[C@H](C)[C@@H](O[C@@H]2O[C@H](C)[C@@H](O[C@H]3C[C@@](C)(O)[C@@H](OC(=O)CC(C)C)[C@H](C)O3)[C@H](N(C)C)[C@H]2O)[C@@H](CC=O)C[C@@H](C)C(=O)/C=C/C(C)=C/[C@@H]1CO[C@@H]1O[C@H](C)[C@@H](O)[C@@H](OC)[C@H]1OC`: the Potency entry in assay [1], in assay [2], in assay [3], in assay [4] and in assay [5] was “inactive” throughout.
On to `CO[C@@H]1[C@H](C)OC(O[C@H]2CC(Oc3cc4cc5c(c(O)c4c(O)c3C)C(=O)[C@@H](OC3C[C@@H](OC4C[C@H](OC6C[C@](C)(O)[C@@H](OC(C)=O)[C@H](C)O6)[C@@H](O)[C@H](C)O4)[C@H](O)[C@@H](C)O3)[C@H]([C@@H](OC)C(=O)[C@@H](O)[C@H](C)O)C5)O[C@@H](C)[C@H]2OC(C)=O)C[C@@H]1O` (stereo partly drawn), for which the Potency result in assay [1], in assay [2], in assay [3], in assay [4] and in assay [5] was “inactive” in each case.
In the case of `CCCCC(CC)CCC(CC(C)C)OS(=O)(=O)O` (stereo not drawn), the Potency entry in assay [1], in assay [2], in assay [3] and in assay [4] was “inactive” throughout.
For `O=C(OCCO)c1ccccc1O`, the Potency result in assay [1], in assay [2], in assay [3], in assay [4] and in assay [5] was “inactive” throughout.
Take `CC(C)[C@@H](C)/C=C/[C@@H](C)[C@H]1CC[C@H]2/C(=C/C=C3\C[C@@H](O)CC[C@@H]3C)CCC[C@]12C`: the Potency entry in assay [1], in assay [2], in assay [3], in assay [4] and in assay [5] was “inactive” each time.
Turning to `COc1ccc(NC(=O)c2ccc(C(=N)N(C)C)cc2)c(C(=O)Nc2ccc(Cl)cn2)c1`, the Potency entry in assay [1], in assay [2], in assay [3], in assay [4] and in assay [5] was “inactive” in each case.
For the compound `CNC(=O)c1c(I)c(C(=O)NCC(=O)Nc2c(I)c(C(=O)O)c(I)c(C(=O)NCCO)c2I)c(I)c(N(C)C(C)=O)c1I`, the Potency entry in assay [1], in assay [2], in assay [3], in assay [4] and in assay [5] was “inactive” in each case.
Consider `Cc1cc(O)ccc1C(C)(C)C`, for which the Potency result in assay [1], in assay [2], in assay [3], in assay [4] and in assay [5] was “inactive” each time.
Turning to `CN(CCCCCCCCCCN(C)C(=O)Oc1cccc([N+](C)(C)C)c1)C(=O)Oc1cccc([N+](C)(C)C)c1`, the Potency result in assay [1], in assay [2], in assay [3], in assay [4] and in assay [5] was “inactive” in each case.
For the compound `CCCCCCCCCCCCCCCCCCCCCC(=O)Nc1ccn([C@@H]2O[C@H](CO)[C@@H](O)[C@@H]2O)c(=O)n1`, the Potency result in assay [1], in assay [2], in assay [3], in assay [4] and in assay [5] was “inactive” in each case.
For `NCCCC(N)C(=O)O` (stereo not drawn), the Potency result in assay [1], in assay [2], in assay [3], in assay [4] and in assay [5] was “inactive” each time.
As for `CCOC(=O)COc1ccc2c(C)c(CCN(CC)CC)c(=O)oc2c1`, the Potency entry in assay [1], in assay [2], in assay [3] and in assay [4] was “inactive” each time.
As to `O1[As]2O[As]1O2`, the Potency entry in assay [1], in assay [2], in assay [3], in assay [4] and in assay [5] was “inactive” in each case.
As for `C=C1C[C@@H]2CC[C@@]34C[C@H]5O[C@H]6[C@@H](O3)[C@H]3O[C@H](CC[C@@H]3O[C@H]6[C@H]5O4)CC(=O)C[C@@H]3[C@@H](OC)[C@@H](C[C@H](O)CN)O[C@H]3C[C@H]3O[C@@H](CC[C@@H]1O2)C[C@@H](C)C3=C`, the Potency entry in assay [1], in assay [2], in assay [3], in assay [4] and in assay [5] was “inactive” each time.
`OC[C@H]1O[C@@H](OC[C@H]2O[C@@H](O[C@@H]3[C@@H](O)[C@H](O)O[C@H](CO)[C@H]3O)[C@H](O)[C@@H](O[C@@H]3O[C@H](CO)[C@@H](O)[C@H](O)[C@H]3O)[C@@H]2O)[C@H](O)[C@@H](O)[C@@H]1O`: the Potency result in assay [1], in assay [2], in assay [3] and in assay [4] was “inactive” each time.
`CCC(O)c1ccccc1` (stereo not drawn): the Potency result in assay [1], in assay [2], in assay [3], in assay [4] and in assay [5] was “inactive” throughout.
Take `CCCCCCCCCCCCCCCC(=O)OC[C@@H](O)[C@H]1OC[C@H](O)[C@H]1O`: the Potency entry in assay [1], in assay [2], in assay [3] and in assay [4] was “inactive” each time.
Take `CCNC(=NCCCC[C@H](NC(=O)[C@H](CC(C)C)NC(=O)[C@@H](CCCCN=C(NCC)NCC)NC(=O)[C@@H](Cc1ccc(O)cc1)NC(=O)[C@@H](CO)NC(=O)[C@H](Cc1cccnc1)NC(=O)[C@H](Cc1ccc(Cl)cc1)NC(=O)C(Cc1ccc2ccccc2c1)NC(C)=O)C(=O)N1CCCC1C(=O)N[C@H](C)C(N)=O)NCC` (stereo partly drawn) (Ac-[ξ2Nal][Phe(4-Cl)][3Pal][dS][dY][d(hArg(Et2))]L[hArg(Et2)][ξP][dA]-NH2): the Potency entry in assay [1], in assay [2], in assay [3] and in assay [4] was “inactive” throughout.
On to `OCc1cc(C(O)CNCCCCCCOCCOCc2c(Cl)cccc2Cl)ccc1O` (stereo not drawn), for which the Potency entry in assay [1], in assay [2], in assay [3], in assay [4] and in assay [5] was “inactive” each time.
For the compound `Cc1cc2nc3c(=O)[nH]c(=O)nc-3n(C[C@H](O)[C@H](O)[C@H](O)COP(=O)(O)OP(=O)(O)OC[C@H]3O[C@@H](n4cnc5c(N)ncnc54)[C@H](O)[C@H]3O)c2cc1C`, the Potency entry in assay [1], in assay [2], in assay [3] and in assay [4] was “inactive” each time.
As for `C[C@]12CCC3c4ccc(OS(=O)(=O)O)cc4CCC3C1CCC2=O` (stereo partly drawn), the Potency entry in assay [1], in assay [2], in assay [3] and in assay [4] was “inactive” each time.
On to `C=C[C@@H]1C[C@]1(NC(=O)[C@@H]1C[C@@H]2CN1C(=O)[C@H](C(C)(C)C)NC(=O)O[C@@H]1C[C@H]1CCCCCc1nc3ccc(OC)cc3nc1O2)C(=O)NS(=O)(=O)C1CC1`, for which the Potency entry in assay [1], in assay [2], in assay [3], in assay [4] and in assay [5] was “inactive” throughout.
Take `OC[C@H]1O[C@@H](OCCc2ccc(O)cc2)[C@H](O)[C@@H](O)[C@@H]1O`: the Potency entry in assay [1], in assay [2], in assay [3], in assay [4] and in assay [5] was “inactive” throughout.
